Measured values published in PubChem BioAssay (EPA / NIEHS).
Several values for one entry are separate records, joined by “and”; a condition that tells them apart may be missing. Equal entries are not always repeated. Records with an inconclusive call do not appear. Activity calls are given as the source filed them. How the source made its calls, unless noted: active means hit-call score of the fitted dose curve at least 0.9, where 1 is the maximum; inactive means score below 0.9.

Key:
[1] = target: Estrogen receptor (Homo sapiens) (UniProt P03372); experiment: CCTE_Deisenroth_AIME_384WELL_LUC_Active: CCTE's 384-well Estrogen Receptor Transactivation Assay with AIME metabolic competence (ERTA luciferase; metabolism positive), Deisenroth Lab (AID 2284030; active means hit-call score of the fitted dose curve at least 0.9, where 1 is the maximum)
How it was run: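 Readout: bioluminescent luciferase induction in VM7Luc4E2 cells 24 hour after receiving medium from a 2 h rat hepatic S9 (induced, alginate microsphere) metabolism step. Concentrations 0.002 - 200 uM; activity scaled to 17beta-estradiol positive control.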

[2] = CCTE_Deisenroth_AIME_384WELL_CTox_Active: Cytotoxicity Assessment (CTOX) in CCTE's 384-well Estrogen Receptor Transactivation Assay with AIME metabolic competence (metabolism positive), Deisenroth Lab (AID 2284037; active means hit-call score of the fitted dose curve at least 0.9, where 1 is the maximum;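 further: chemicals first conditioned 2 h by alginate-bound induced rat liver S9 before cells; activity means signal loss indicating cell death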)
How it was run: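 Chemicals pre-incubated 2 hours with alginate-immobilised phenobarbital/beta-naphthoflavone-induced male Sprague Dawley rat liver S9, then conditioned medium applied 24 hour to VM7Luc4E2 cells. Viability by fluorogenic protease substrate; 10-point series 0.002 - 200 uM.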

[3] = target: Estrogen receptor (Homo sapiens) (UniProt P03372); experiment: CCTE_Deisenroth_AIME_384WELL_LUC_Inactive: CCTE's 384-well Estrogen Receptor Transactivation Assay without AIME metabolic competence (ERTA luciferase; metabolism negative), Deisenroth Lab (AID 2284038; active means hit-call score of the fitted dose curve at least 0.9, where 1 is the maximum;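 further: hits raise estrogen receptor luciferase signal so potencies reflect agonists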)
How it was run: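 VM7Luc4E2 ER transactivation, luciferase bioluminescence after 24 h, using medium pre-incubated 2 h with S9-free alginate microspheres. Concentrations 0.002–200 uM; gain of signal fitted relative to 17beta-estradiol.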

[4] = CCTE_Deisenroth_AIME_384WELL_CTox_Inactive: Cytotoxicity Assessment (CTOX) in CCTE's 384-well Estrogen Receptor Transactivation Assay without AIME metabolic competence (metabolism negative), Deisenroth Lab (AID 2284039; active means hit-call score of the fitted dose curve at least 0.9, where 1 is the maximum;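 further: cell viability via live-cell protease substrate cleaved to fluorescent probe; cells exposed 24 h to medium preincubated 2 h with alginate-water beads without S9; loss of fluorescence signal means loss of viability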)
How it was run: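 Metabolism-negative arm: chemicals (10-point, 0.002 - 200 uM) preincubated 2 h with alginate-water lids, medium moved onto VM7Luc4E2 cells for 24 h. Fluorescent live-cell protease readout; bidirectional curve fit.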

[5] = target: Estrogen receptor (Homo sapiens) (UniProt P03372); experiment: CCTE_Deisenroth_AIME_384WELL_LUC_Shift: CCTE's 384-well Estrogen Receptor Transactivation Assay with AIME metabolic competence data shift (ERTA luciferase; difference in metabolism positive and negative), Deisenroth Lab (AID 2284041);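 further: shift is response with S9 minus without S9 so positive means metabolism raised ER signal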
How it was run: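 Chemicals (0.002–200 uM, 10 points) pre-incubated 2 h with alginate-encapsulated induced male Sprague Dawley rat liver S9 or S9-free, then medium applied 24 h to VM7Luc4E2 cells; luciferase. Endpoint is per-concentration difference, S9-positive minus negative.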

[6] = CCTE_Shafer_MEA_acute_per_network_burst_spike_number_mean: CCTE's Neural Acute Assay for Average Number of Spikes in a Network Burst, Shafer Lab (AID 2284019);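 on AC50: curve fitted for loss of signal so actives reduce spikes per network burst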
How it was run: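 Rat cortical cultures, DIV 13/15; spike threshold 8x rms noise, 300-5000 Hz band-pass, 12.5 kHz sampling; wells need >/= 10 active electrodes. Compound 0.03-40 uM, 40 min, 37 C; % change vs own baseline, DMSO negative control.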

[7] = CCTE_Shafer_MEA_acute_per_network_burst_spike_number_std: CCTE's Neural Acute Assay for Standard Deviation of Number of Spikes in a Network Burst, Shafer Lab (AID 2284020);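 further: fitted for decrease in spike-number SD versus DMSO so actives lower it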
How it was run: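 Rat cortical cultures, DIV 13/15, 37 C; 20-min stabilisation, 40-min baseline, compound 0.03-40 uM, 40-min re-record. Spikes detected at 8x rms noise (300-5000 Hz band-pass). Readout: % change from baseline in per-burst spike-number SD.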

[8] = CCTE_Shafer_MEA_acute_per_network_burst_electrodes_number_mean: CCTE's Neural Acute Assay for Mean Number of Electrodes in a Network Burst, Shafer Lab (AID 2284021);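 further: curves fitted for decreases only so hits reduce electrodes per burst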
How it was run: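 Readout: % change in mean electrodes active per network burst, post- vs pre-treatment, each well. Spikes detected at 8x rms noise after 300-5000 Hz band-pass; rat cortical cultures, DIV 13/15, compounds 0.03-40 uM, DMSO baseline.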

[9] = CCTE_Shafer_MEA_acute_network_burst_percentage: CCTE's Neural Acute Assay for Percentage of Network Bursts, Shafer Lab (AID 2284022);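 further: curves fitted for loss so actives lower network burst percentage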
How it was run: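 Rat cortical cultures, DIV 13/15; 20 min equilibration, 40 min baseline, compound 0.03-40 uM, 40 min recording, 37 C. Spikes: 300-5000 Hz band-pass, threshold 8x rms noise. Readout: % change in network-burst spike fraction; loss direction vs DMSO.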

[10] = CCTE_Shafer_MEA_acute_cross_correlation_area: CCTE's Neural Acute Assay for Area of Cross Correlation, Shafer Lab (AID 2284024);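 further: rat primary cortical neuron networks on 48-well MEA at DIV 13 or 15 with 40 min exposure; area under pooled inter-electrode spike cross-correlation near zero lag as percent change from own baseline; curves fitted for loss of cross-correlation area so actives lower synchrony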
How it was run: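 Rat cortical cultures, DIV 13/15, MEA; spikes detected at 8x rms noise (300-5000 Hz band-pass). Compound 0.03-40 uM, ≥3 wells each. Readout: % change in pooled inter-electrode cross-correlation area vs own baseline; DMSO negative control.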

[11] = CCTE_Shafer_MEA_acute_cross_correlation_HWHM: CCTE's Neural Acute Assay for Cross Correlation at Half Width at Half Maximum, Shafer Lab (AID 2284026);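 further: percent change per well from pre-dose baseline in spike cross-correlogram half width; hits are a decrease in cross-correlogram half width relative to DMSO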
How it was run: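 Read-out: half width at half maximum of action-potential cross-correlogram, percent change versus pre-treatment baseline, fitted in loss direction against DMSO. Rat cortical cultures, DIV 13 or 15, dosed 0.03-40 uM, 40-min recordings at 37 C.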

[12] = CCTE_Shafer_MEA_dev_firing_rate_mean: CCTE's Neural Network Formation Assay for Mean Firing Rate, Shafer Lab (AID 2284031)
How it was run: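 Spike frequency (spikes/recording length, averaged over active electrodes) was recorded on days 5, 7, 9 and 12 and collapsed to AUC; rat cortical cultures received compound continuously over 12 days of network development.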

[13] = CCTE_Shafer_MEA_dev_per_burst_spike_percent: CCTE's Neural Network Formation Assay for Percent of Spikes in a Burst, Shafer Lab (AID 2284032)
How it was run: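 Value is trapezoidal AUC over recordings on days 5, 7, 9 and 12 of the well-mean fraction of spikes falling in single-electrode bursts; rat cortical cultures exposed continuously from plating, treatment renewed DIV 5 and 9, fitted downward against DMSO.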

[14] = CCTE_Shafer_MEA_dev_burst_rate: CCTE's Neural Network Formation Assay for Burst Rate, Shafer Lab (AID 2284042)
How it was run: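 Cells plated, treated day 0; recorded DIV 5, 7, 9, 12; fed and re-treated DIV 5, 9. Endpoint: bursts per recording time, active-electrode well mean, trapezoidal AUC, fitted in decreasing direction against DMSO baseline.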

[15] = CCTE_Shafer_MEA_dev_bursting_electrodes_number: CCTE's Neural Network Formation Assay for Number of Bursting Electrodes, Shafer Lab (AID 2284043; active means hit-call score of the fitted dose curve at least 0.9, where 1 is the maximum;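 on AC50: potency is for loss of bursting electrodes relative to DMSO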)
How it was run: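 Rat cortical primary neurons, 48-well MEA, 16 electrodes/well; dosing DIV 0–12, re-dosed with full media change DIV 5, 9. Recordings DIV 5/7/9/12, AxIS adaptive spike detector; bursting electrode = ≥1 burst/2 min. AUC across days; loss of signal vs DMSO.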

[16] = CCTE_Deisenroth_AIME_96WELL_CTox_Active: Cytotoxicity Assessment (CTOX) in CCTE's 96-well Estrogen Receptor Transactivation Assay with AIME metabolic competence (metabolism positive), Deisenroth Lab (AID 2284028; active means hit-call score of the fitted dose curve at least 0.9, where 1 is the maximum)
How it was run: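 Cytotoxicity in VM7Luc4E2 breast cells after 24 h exposure to medium from a 2 h metabolic pre-incubation with induced rat hepatic S9 in alginate microspheres; fluorescent live-cell protease readout, 10-point series 0.002–200 uM, n=4.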

[17] = CCTE_Deisenroth_AIME_96WELL_CTox_Inactive: Cytotoxicity Assessment (CTOX) in CCTE's 96-well Estrogen Receptor Transactivation Assay without AIME metabolic competence (metabolism negative), Deisenroth Lab (AID 2284029; active means hit-call score of the fitted dose curve at least 0.9, where 1 is the maximum)
How it was run: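 Metabolism-negative mode: alginate-water lids without rat S9, 2 h pre-incubation of 10-point series (0.002 - 200 uM). Conditioned medium on VM7Luc4E2 cells 24 h; loss of fluorescent live-cell protease signal marks cytotoxicity.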

[18] = CCTE_Shafer_MEA_dev_active_electrodes_number: CCTE's Neural Network Formation Assay for Number of Active Electrodes, Shafer Lab (AID 2284040; active means hit-call score of the fitted dose curve at least 0.9, where 1 is the maximum;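 further: potency for loss of active electrodes versus DMSO so lower counts are hits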)
How it was run: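 Counts electrodes per well firing at least 5 spikes/min, recorded on days 5, 7, 9 and 12 in rat cortical cultures dosed continuously from plating (treatment refreshed DIV 5, 9). Value is the area under the curve over recordings, fitted downward relative to DMSO.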

Measured: AC50

Chain of Estrogen receptor (Homo sapiens) (P03372 whole entry, looked up): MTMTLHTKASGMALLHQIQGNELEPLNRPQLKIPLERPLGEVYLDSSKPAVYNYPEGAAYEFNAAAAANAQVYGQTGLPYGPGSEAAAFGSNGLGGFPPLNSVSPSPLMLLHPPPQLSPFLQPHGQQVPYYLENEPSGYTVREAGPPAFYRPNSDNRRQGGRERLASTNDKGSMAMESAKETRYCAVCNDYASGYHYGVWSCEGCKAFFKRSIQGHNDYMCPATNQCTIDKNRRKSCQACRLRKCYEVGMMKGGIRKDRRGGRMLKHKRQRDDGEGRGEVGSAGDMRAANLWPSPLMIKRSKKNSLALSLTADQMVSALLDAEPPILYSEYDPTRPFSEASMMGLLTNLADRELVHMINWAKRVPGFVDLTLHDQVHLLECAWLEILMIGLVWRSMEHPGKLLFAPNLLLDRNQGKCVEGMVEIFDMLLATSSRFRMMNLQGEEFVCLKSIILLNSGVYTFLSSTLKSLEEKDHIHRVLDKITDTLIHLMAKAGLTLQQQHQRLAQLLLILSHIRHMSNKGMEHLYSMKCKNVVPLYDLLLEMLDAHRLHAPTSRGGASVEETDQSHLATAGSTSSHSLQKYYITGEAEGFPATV

OC[C@H]1O[C@@H](O[C@H]2[C@H](O)[C@@H](O)[C@H](O)O[C@@H]2CO)[C@H](O)[C@@H](O)[C@H]1O
inactive: [1] | [2] | [3] | [4] | [5]

CC(C)CCCC(C)(C)O
inactive: [6] | [7] | [8] | [9] | [10] | [11]

CCCCN(CCO)CCO
active: [6] 15 µM | [9] 15 µM
inactive: [7] | [8] | [10] | [11]

CC(C)C(=O)c1ccccc1
inactive: [1] | [2] | [3] | [4] | [5]

N[C@@H](CCC(=O)O)C(=O)O
inactive: [6] | [7] | [8] | [9] | [10] | [11] | [12] | [13] | [14] | [15]

C[C@]12CC[C@@H]3c4ccc(O)cc4CC[C@H]3[C@@H]1CC[C@@H]2O
inactive: [16] | [17] | [12] | [13] | [14]
active: [18] 10 µM and 13.5 µM | [15] 10 µM

CC(=O)OC/C=C(C)/C=C/C=C(C)/C=C/C1=C(C)CCCC1(C)C
inactive: [1] | [2] | [3] | [4] | [5]

CC(=O)c1ccc(C)cc1
inactive: [6] | [7] | [8] | [9] | [10] | [11]

CC(CCO)CC(C)(C)C (stereo unspecified)
inactive: [1] | [2] | [3] | [4] | [5]

O=C(c1ccc(OCCN2CCCCC2)cc1)c1c(-c2ccc(O)cc2)sc2cc(O)ccc12
inactive: [8] | [9] | [10]
active: [6] 4.05 µM | [7] 33.9 µM | [11] 32.7 µM

C#C[C@]1(O)CC[C@H]2[C@@H]3CCc4cc(O)ccc4[C@H]3CC[C@@]21C
active: [16] 135 µM | [17] 116 µM | [2] 77.6 µM | [4] 93.7 µM

CCCO[Si](OCCC)(OCCC)OCCC
inactive: [6] | [7] | [8] | [10]
active: [9] 2.98 µM | [11] 0.0212 µM

C1CCCNCC1
inactive: [1] | [2] | [3] | [4] | [5]
